# Compounds with a hit are over-represented: about 10% of the library has one in this group of screens.
# CtBP-E1A blk – blocks the CtBP interaction with E1A; AlphaScreen GST-E1A/His-CtBP binding, 1536-well; hits give low values; activity change, % (no concentration beside the values); 340,000 tested, 0.49% active; in the data active = activity change below about -65%; inconclusive = mostly about -30% to -63%; note: % is set by controls: 0 for no effect and ±100 for the full control effect
#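 In 5 uL wells, 23 nL compound meets equimolar GST-E1A and His-CtBP (5X stock 125 nM each) for 2 h, 37 °C. Beads (5X, 50 ug/mL) then 1 h, 37 °C, dark.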
# JMJD2A Tudor – blocks the human JMJD2A Tudor domain; AlphaScreen JMJD2A-Tudor / H3K4me3 peptide binding; Potency, µM (series often up to 114 µM), inactives show at the highest dose activity change, negative = inhibition, actives largely listed as inhibitors; 390,000 tested, 4.4% active; note: potency is the fitted concentration of half-maximal effect; % is set by controls: 0 for no effect and ±100 for the full control effect; nearly all actives have a fitted effect of over 50% in size
# G9a inh – G9a (human) methyltransferase inhibition; Q96KQ7; G9a H3K9 monomethylation, AlphaScreen, 2 h; Potency, µM (series often up to 102 µM), inactives show at the highest dose activity, negative = inhibition, usual class: inhibitors; 350,000 tested, 8.8% active; AID 504332; note: potency is the fitted concentration of half-maximal effect; % is set by controls: 0 for no effect and ±100 for the full control effect; nearly all actives have a fitted effect of over 75% in size
#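 G9a (20 nM) preincubated 15 min RT with compounds, then 500 nM biotinylated H3K9 peptide and 20 uM SAM added; 2 h RT reaction. Monomethyl-H3K9 product detected by AlphaScreen with anti-H3K9me1 antibody, streptavidin donor and anti-rabbit IgG acceptor beads.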
# HP1b chromo inh – inhibitors of HP1-beta chromodomain binding to methylated histone tails | AlphaScreen HP1-beta / biotin-H3K9me3 peptide binding | Potency, µM (titrated, usually from 114 µM), for the others: at the top dose activity change, negative = inhibition, hits mostly inhibitors | 390,000 tested, 0.56% active | P83916 | AID 540317; note: potency is the fitted concentration of half-maximal effect; nearly all actives have a fitted effect of over 70% in size
#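 HP1-beta protein (50 nM final) preincubated 30 min at room temperature with biotinylated H3(1-18)K9me3 peptide (50 nM) in PBS pH 7.4, 0.01% Tween-20, then compound added for 30 min. AlphaScreen streptavidin donor/nickel chelate acceptor beads (10 ug/mL final), 30 min dark, luminescence read.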
# BAZ2B inh – inhibitors of human BAZ2B bromodomain. AlphaScreen BAZ2B-H3K14Ac peptide displacement. AID 504333. 360,000 tested, 4.4% active. Q9UIF8. Potency, µM (series often up to 114 µM), inactives show at the top dose activity change, negative = inhibition, most hits filed as inhibitors; note: potency is the fitted concentration of half-maximal effect; % is set by controls: 0 for no effect and ±100 for the full control effect; nearly all actives have a fitted effect of over 60% in size
#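 Complex of BAZ2B and biotin-H3K14Ac (50 nM apiece) forms over 30 min at RT, then faces library compounds up to 110 uM for another 30 min; AlphaScreen beads added, 20 min dark incubation, luminescence read.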
# Six1-Eya2 blk – blocks human Six1 binding to Eya2; AlphaScreen GST-Six1/His-Eya2 binding, biochemical; hits give low values; Q15475+O00167; 360,000 tested, 0.56% active; activity change, % (no concentration beside the values); in the data active = activity change below about -65%; inconclusive = mostly about -30% to -63%; note: % is set by controls: 0 for no effect and ±100 for the full control effect
#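 Homogeneous AlphaScreen proximity assay pairing GST-Six1 with His-tagged Eya2 (added as 5X mix: 250 nM and 500 nM) in 50 mM Tris pH 8.0, 300 mM NaCl, 1 mM TCEP. Glutathione donor and nickel acceptor beads; 1 h, 37 °C, dark.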
# * hit, by the source's call; ? = inconclusive; . = no result given; [ ] = remark or other dose. Unless noted, calls come from the whole dose curve; as a rule, active = well fitted inhibition curve with a large enough effect; inconclusive = small, poorly fitted or top-dose-only effect; inactive = no such curve, though single readings can be large or run the other way.
SMILES,CtBP-E1A blk,JMJD2A Tudor,G9a inh,HP1b chromo inh,BAZ2B inh,Six1-Eya2 blk
COc1ccc(N2CCN(C(CNS(=O)(=O)c3c(C)cc(C)cc3C)c3ccco3)CC2)cc1 (stereo not drawn),.,22µM*,7.1µM*,-22%,32µM*,.
COc1ccccc1NC(=O)CSc1nnc(-c2ccccn2)n1Cc1ccco1,-25,56µM*,?,-15%,?,-25
COc1ccc(OC)c(CCNC(=O)c2cc3c(=O)oc4ccc(C)cc4c3s2)c1,.,0%,-29%[59 µM],46%,-9%,.
O=C(O)Cc1sc(Nc2ccccc2)nc1-c1ccc(Cl)cc1,4,45µM*,18µM*,?,-28%,13
CS(=O)(=O)c1ccc(Cl)c(NC(=O)C2CC(=O)N(Cc3ccccc3)C2)c1 (stereo not drawn),5,89µM*,15%[59 µM],-24%,?,-2
CCc1nc2ccc(C(=O)Nc3ccc4c(c3)OCC(=O)N4)cn2c1N(CC)Cc1cccc(Br)c1,-21,.,.,.,.,-10
CC1CCCN(C(=O)N2c3ccccc3Sc3ccccc32)C1 (stereo not drawn),17,6%,9%,31%,-3%,3
COc1ccc(NC2=Nc3cccc4cccc2c34)cc1,-25,45µM*,?,?,35µM*,?
c1ccc(Cn2cc(CSc3ccccc3)nn2)cc1,9,-15%,-8%[59 µM],23%,14%,5
CNC(=O)C(Sc1nc(C)nc2c1oc1ccccc12)C(C)=O (stereo not drawn),5,-32%,18µM*,22%,-35%,?
CCOc1ccc(C2C(C(=O)c3cccs3)=C(O)C(=O)N2CCN2CCOCC2)cc1 (stereo not drawn),.,-2%,50µM*,46%,-21%,2
COc1cc(OC)c(OC)cc1CNc1cc(C)ccc1OC,?,40µM*,7.9µM*,?,.,?
Cc1cc(=O)n(C)c(=O)n1CCCCCCN1CCCC1,-11,3.2µM*,11µM*,?,?,1
CNc1ccc(S(=O)(=O)NCC(=O)OC(C)C(=O)N(C)Cc2ccccc2)cc1[N+](=O)[O-] (stereo not drawn),.,-25%,1%[12.7 µM],10%,-5%,-5
CN(C)CCNC(=O)/C(=C/c1ccc(-c2ccc(Cl)cc2)o1)NC(=O)c1ccccc1,-7,-33%,?,-8%,-32%,-5
CCc1ccc2c(c1)c(N=NC1=NC(=O)CS1)c(O)n2CC,1,?,-17%[0.501 µM],-7%,50µM*,5
CC(=O)N1CCN(c2ccc(NC(=O)/C=C/c3ccccc3)cc2)CC1,3,-14%,19%[59 µM],34%,-8%,10
CCN(c1ccccc1)S(=O)(=O)c1ccc(OC)c(NC(=O)c2cc(Cl)ccn2)c1,6,-4%,56µM*,33%,-2%,-6
CC(C)CNC(=O)CSc1nnc2ccccn12,5,-3%,45µM*,45%,-7%,1
O=c1c(CN2CCN(Cc3ccccc3F)C(CCO)C2)coc2ccccc12 (stereo not drawn),8,-3%,17%,45%,2%,-3
O=C(O)CCc1ccc(-c2cccs2)n1-c1ccc(C(=O)O)cc1,2,?,14µM*,8%,-39%,2
O=[N+]([O-])c1ccc(-c2cn(-c3ccc(Cl)cc3)c(=S)[nH]2)cc1,0,-3%,?,25%,6%,0
Cc1cccc(C(=O)NC(=S)NNC(=O)Cc2ccccc2)c1,-5,-30%,7.1µM*,1%[57 µM],2%,20
CC1(C)O[C@H]2[C@@H](O1)[C@@H](C(=O)Nc1ccccc1C(F)(F)F)O[C@@H]1OC(C)(C)O[C@@H]12,.,-7%,6%[59 µM],64%,-2%,.
CC(C)CN(CC(C)C)C(=O)CS(=O)(=O)Cc1ccccc1,5,-20%,?,32%,-3%,2

# Screens deposited in PubChem by National Center for Advancing Translational Sciences (NCATS).
